AmpC inh det: Promiscuous and Specific Inhibitors of AmpC Beta-Lactamase (assay with detergent) | P00811 | purified AmpC, nitrocefin hydrolysis with detergent | Potency, µM (top dose mostly 28.7 µM), for inactives: at the highest dose activity change, negative = inhibition | 71,000 tested, 0.09% active | AID 584, 2007; active = well fitted curve in the direction sought with a large enough effect; inconclusive = small, poorly fitted or top-dose-only effect; also: % is scaled to controls: 0 for no effect and ±100 for the full control effect
Target sequence (P00811 whole entry, looked up): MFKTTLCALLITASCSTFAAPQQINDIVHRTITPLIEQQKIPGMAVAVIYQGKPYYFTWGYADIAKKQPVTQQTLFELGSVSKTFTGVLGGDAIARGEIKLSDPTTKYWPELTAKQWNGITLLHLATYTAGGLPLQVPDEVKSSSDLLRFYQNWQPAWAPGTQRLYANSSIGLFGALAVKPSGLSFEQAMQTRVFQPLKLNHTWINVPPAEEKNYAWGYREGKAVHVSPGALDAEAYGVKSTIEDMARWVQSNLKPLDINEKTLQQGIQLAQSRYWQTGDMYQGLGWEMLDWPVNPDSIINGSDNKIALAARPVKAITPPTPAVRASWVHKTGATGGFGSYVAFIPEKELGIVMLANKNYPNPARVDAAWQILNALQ
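E. coli AmpC (5.3 nM) in 20 mM phosphate pH 7.0 with 0.01% Triton X-100, preincubated 15 min RT with compound; nitrocefin (2 uL of 800 uM stock) hydrolysis followed by 480 nm absorbance every 20 s over 4 min.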
Anthrax LT inh: qHTS Assay for Anthrax Lethal Toxin Internalization; Cells, anthrax lethal toxin internalization, FRET ratio (460/530); Potency, µM (titrated, usually from 40 µM), without a hit: at the highest dose activity change, negative = inhibition, most hits filed as inhibitors; 70,000 tested, 0.67% active; AID 912, 2007; also: % is scaled to controls: 0 for no effect and ±100 for the full control effect; nearly all actives have a fitted effect of over 50% in size
Prx2 Sm inh: Schistosoma Mansoni Peroxiredoxins (Prx2) | S. mansoni Prx2 activity coupled to TGR/GSH (TGR is thioredoxin glutathione reductase), NADPH fluorescence loss, qHTS | Potency, µM | 65,000 tested, 0.07% active | AID 448, 2006
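Activity is read as the drop in NADPH fluorescence (365/450 nm), recorded every 30 sec for 8 min after H2O2 addition. Prx2 is coupled to TGR-driven NADPH oxidation through glutathione, in phosphate buffer pH 7.4.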
AmpC nodet inh: Promiscuous and Specific Inhibitors of AmpC Beta-Lactamase (assay without detergent); P00811; AmpC nitrocefin hydrolysis, absorbance 480 nm, no detergent; Potency, µM (titrated, usually from 28.7 µM), for inactives: top-dose activity change, negative = inhibition; 71,000 tested, 1.8% active; AID 585, 2007; also: % of control where 0% means no effect
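Enzyme, pH 7.0 phosphate. Compound titrations were pre-incubated with AmpC for 15 min at room temperature before nitrocefin (stock 800 uM) addition; product formation was recorded at 480 nm every 20 s for 4 min.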
* = called active by the depositor; i = inactive; ? = inconclusive; . = no result shown; ! = repeats disagree; [ ] = remark or other dose. In the library only some 2.4% were active in any assay of this set; here they are far more common. Unless noted, calls follow the shape of the full dose curve. Potency is read from the fitted curve at half-maximal effect.

SMILES	AmpC inh det	Anthrax LT inh	Prx2 Sm inh	AmpC nodet inh
C=CCSc1nnc(Cc2cc(=O)[nH]c(=O)[nH]2)n1-c1cc(C)ccc1C	14%	-26%	>57	4%
CCCc1nnc(NC(=O)NCCN2C(=O)C3C4C=CC(C4)C3C2=O)s1 (stereo unspecified)	14%	2%	>57	4µM*[single pt active]
CCOC(=O)c1ccc(NC2c3ccccc3C(=O)N2c2cccnc2)cc1 (stereo unspecified)	11%	-5%	>57	62%
Cc1oc(-c2ccc(Cl)cc2)nc1CN1CCC(C(=O)NCCCN2CCCC2=O)CC1	12%	-5%	>57	93%
CC(C)Cc1cc(C(=O)Nc2c(F)cc(F)cc2Br)no1	15%	-23%	>57	4µM*[single pt active]
N[C@H](Cn1oc(=O)[nH]c1=O)C(=O)O	-5%	4%	>57	6%
COc1cccc(C2CC(c3ccccc3OC)n3ncnc3N2)c1 (stereo unspecified)	16%	12%	>57	4µM*[single pt active]
CCCN1CCN(CCCNC(=O)Cn2nc(-c3ccc(Cl)cc3)ccc2=O)CC1	-2%	?	>57	3%
CCOC(=O)C1C2C=CC3(CN(c4ccc(Cl)c(F)c4)C(=O)C13)O2 (stereo unspecified)	10%	14%	>57	2µM*[single pt active]
Cc1ccc2cc(C#N)c(SCC(=O)NCc3ccco3)nc2c1	7%	-17%	>57	-24%
O=C(NCc1ccccc1Cl)C1CCN(C(=O)c2sccc2-n2cccc2)CC1	4%	13µM*	>57	25%
O=C(NCCCN1CCOCC1)c1ccc(CS(=O)(=O)c2ccc(Br)cc2)o1	10%	-11%	>57	4µM*[single pt active]
O=c1c(-c2ccc(F)cc2)nc2cnc(N3CCNCC3)nc2n1Cc1ccc(F)cc1	15%	?	>57	121%
Cn1cccc1Cc1nnc(SCC(=O)N2CCOCC2)n1-c1ccc(F)cc1	14%	0%	>57	4µM*[single pt active]
COc1ccc(CNC(=O)Nc2cccs2)cc1OC	-4%	-21%	>57	-7%
O=C(Cn1c(C(=O)N2CCc3ccccc3C2)cc2sccc21)c1ccccc1	6%	?	>57	16µM*[single pt active]
CCOc1ccc(OCC)c(NC(=O)C2COc3ccccc3O2)c1 (stereo unspecified)	0%	3%	>57	4%
COCCn1c(=O)c(-c2cc(F)cc(F)c2)nc2cnc(OC)nc21	-3%	-16%	>57	48%
O=C(O)C[C@H]1OCC=C2CN3CC[C@]45c6ccccc6N[C@@H]4[C@H]1[C@H]2C[C@H]35	0%[5.75 µM]	1%[8 µM]	>57	4%[5.75 µM]
O=C(c1cc(C(F)(F)F)cc(C(F)(F)F)c1)N1CCC2(CC1)CN(c1ncccn1)C2	2%	?	>57	-12%
COc1ccccc1S(=O)Cc1ccc(C(=O)NCCc2ccc(Cl)cc2)o1 (stereo unspecified)	11%	2.5µM*	>57	73%
COc1ccc(C)cc1NC(=O)c1nnn(Cc2cccc(F)c2)c1N	15%	-6%	.	3.2µM*[single pt active]
CCOC(=O)c1ccc(N2CSC3=C(C#N)C(c4cccs4)CC(=O)N3C2)cc1 (stereo unspecified)	7%	-19%	>57	2.5µM*
COc1cccc(C2CC(c3ccc(C)cc3)Nc3nc(N)nn32)c1 (stereo unspecified)	7%	-1%	>57	4µM*[single pt active]
CC(C)C1=CC2=CC[C@H]3[C@@](C)(CCC[C@]3(C)C(=O)O)[C@@H]2CC1	-1%	?	>57	-8%
SMILES	AmpC inh det	Anthrax LT inh	Prx2 Sm inh	AmpC nodet inh
O=C(Nc1nnc(N2CCCCCC2)s1)c1cc(-c2ccc(Br)cc2)on1	11%	-11%	>57	4µM*[single pt active]
Oc1cccc(Cl)c1	8%	.	.	2%
O=C(C[C@@H]1C=Cc2ccccc2N1C(=O)c1ccccc1)c1ccccc1	-2%[5.75 µM]	-10%[8 µM]	>57	-5%[5.75 µM]
O=S(=O)(c1ccc(S(=O)(=O)N2CCN3CCCC3C2)cc1)N1CCCC1 (stereo unspecified)	3%	5%	>57	16%
Cc1cc(=O)n2nc(N3CCC(C(=O)NC4CCCc5ccccc54)CC3)sc2n1 (stereo unspecified)	15%	5%	>57	65%
Cc1ncsc1C(=O)Nc1nc2c(s1)CCCC2	-1%	11%	>57	-1%
Nc1cc(C(=O)O)c(O)c(S(=O)(=O)O)c1	9%	?	.	-13%
CCOc1ccccc1N1CSC2=C(C#N)C(c3c(OC)ccc4ccccc34)CC(=O)N2C1 (stereo unspecified)	12%	?	>57	2.5µM*[single pt active]
CS(=O)(=O)N1CCC(C(=O)N2CCC(Cc3ccccc3)CC2)CC1	?	3%	>57	13µM*
O=C(CC1Oc2ccccc2NC1=O)NCCCN1CCOCC1 (stereo unspecified)	9%	7%	>57	2%
COc1ccccc1-c1nnc2sc(COc3ccc(Cl)cc3Cl)nn12	-4%	10µM*	>57	49%
COC(=O)c1cc(-c2ccc(Br)cc2)on1	11%	-16%	>57	4µM*[single pt active]
CCn1c(=O)c2cc(C(=O)N3CCCC3)sc2c2ccccc21	14%	-10%	>57	4µM*[single pt active]
O=C(C1CCCN(S(=O)(=O)c2cccnc2)C1)N1CCN(c2ccccn2)CC1 (stereo unspecified)	12%	?	>57	4µM*[single pt active]
Nc1ccc(-c2cc(N)n(-c3ccccc3)n2)cc1	-4%	?	>57	35%
CCC(C)N(CCNC(=O)CC1Oc2ccccc2NC1=O)C1CCCCC1 (stereo unspecified)	7%	-19%	>57	4µM*[single pt active]
O=C(Nc1cccnc1)C(Cc1ccccc1)n1cccc1 (stereo unspecified)	8%	-1%	>57	27%
CCOc1ccc(-c2nc(-c3ccc(OC)c(OC)c3)no2)cc1OCC	-2%	.	>57	25%
COc1ccccc1CNc1nc(-c2ccc3c(c2)OCO3)nc2ccccc12	11%	13µM*	>57	?
O=C=Nc1ccc(Cl)c(Cl)c1	13%	16µM*	.	?
Brc1ccc(-c2nnc3sc(CNC4CCCC4)cn23)cc1	10%	-11%	>57	4µM*[single pt active]
Fc1ccc(C2CC(c3ccccc3)n3ncnc3N2)cc1 (stereo unspecified)	-5%	-30%	>57	20%
CCOc1ccccc1CNC(=O)c1cc2occc2n1C	?	-28%	>57	10µM*[single pt active]
O=C(CN1CCN(c2ccc(F)cc2)CC1)Nc1nnc(-c2ccccc2)s1	0%	1%	>57	16µM*[single pt active]
O=C(NCCN1C(=O)C2C3C=CC(C3)C2C1=O)N1CCOCC1 (stereo unspecified)	12%	-7%	>57	4µM*[single pt active]
Cn1c(C(=O)NCCN2CCN(Cc3ccccc3)CC2)cc2c(=O)n(C)c3ccccc3c21	7%	-2%	>57	?
N#Cc1nc(-c2ccccc2F)oc1NCCN1CCOCC1	13%	9%	>57	4µM*[single pt active]
NNC(N)=S	10%	3%	.	11%
COc1ccc(C(=O)Oc2ccc3c(c2)OCO3)cc1OC	9%	7.9µM*	.	33%
